From PubChem BioAssay (EPA / NIEHS)
Several values for one entry are separate records, joined by “and”; a condition that tells them apart may be missing. Equal values may be shown once. Activity calls are given as the source filed them. The calls were made as follows: active = hit-call score of the fitted dose curve at least 0.9, where 1 is the maximum; inactive = score below 0.9.

Each compound was assayed on Collagen III, COL3A1 (gene 1281) (assay: BSK_hDFCGF_CollagenIII: BioMAP Diversity Plus: hDFCGF Assay for Collagen III Biomarker Activity (AID 2283056)). Conditions: primary human foreskin fibroblasts; actives raise or lower the signal.
Method: BSK_hDFCGF is a cell-based, multiplexed-readout assay that uses foreskin fibroblast, a human skin primary cell, with measurements taken at 24 hours after chemical dosing in a 96-well plate.BSK_hDFCGF_CollagenIII is an assay component measured in the BSK_hDFCGF assay. It measures Collagen antibody related to regulation of gene expression using ELISA technology.Data from the assay component BSK_hDFCGF_CollagenIII was analyzed into 1 assay endpoint. This assay endpoint, BSK_hDFCGF_CollagenIII, was analyzed with bidirectional fitting relative to DMSO as the negative control and baseline of activity. Using a type of binding reporter, gain or loss-of-signal activity can be used to understand changes in the signaling as they relate to the gene COL3A1. Furthermore, this assay endpoint can be referred to as a primary readout, because this assay has produced multiple assay endpoints where this one serves a signaling function. To generalize the intended target to other relatable targets, this assay endpoint is annotated to the cell adhesion molecules intended target family, where the subfamily is collagen.
The levels of cell surface (or secreted, indicated by the prefix "s") biomarker endpoints were measured by ELISA. Overt cytotoxicity to cells in confluent adherent cultures (all systems other than the BT system) was assessed by measuring total protein levels using sulforhodamine B (SRB) staining in parallel cultures at the time of biomarker measurements, indicated as SRB endpoints. For proliferation assays for adherent cell types, individual cell types are cultured at sub-confluence and relative cell numbers quantified by SRB staining at time points optimized for each system (48 h: 3C and CASM3C systems; 72 h: BT and HDF3CGF systems; 96 h: SAg system). SRB was performed by staining cells with 0.1% SRB after fixation with 10% TCA and reading wells at 560 nm.Viability and proliferation of PBMC (T cells) was quantified by Alamar Blue reduction for the SAg and BT systems. For PBMC viability (referred to as PBMC Cytotoxicity within the assay endpoint names), cells were plated (75,000/well in a 96-well plate) and then chemical samples added for 1 h before addition of activators, SEB and TSST-1 (20 ng/mL final concentration each). Cells were incubated for 90 h. Then, Alamar Blue (20 uL/well) (Invitrogen, Cat DAL1100) was added for 6 h, and the plates were read with a fluorescence microplate reader at 546/580 nm (excitation/emission). For PBMC proliferation, cells were plated and activated as above but incubated for only 16 h prior to addition of Alamar Blue. Plates were read after 6 h.
`Cc1[nH]nc2c1N=C(c1ccccc1Cl)c1cc([N+](=O)[O-])ccc1N2` was tested, and the outcome was “inactive”. In the case of `O=P(O)(O)CCC(F)(F)C(F)(F)C(F)(F)C(F)(F)C(F)(F)C(F)(F)C(F)(F)C(F)(F)F`, the AC50 is reported as 11.7 µM (active) and 9.02 µM (active). In the case of `O=C(NO)c1ccccc1`, the outcome is reported as “inactive”. In the case of `CCCCCCCCCCCC`, the AC50 is reported as 9.2 µM (active) and 5.67 µM (active). For `C=CC(=C)CC/C=C(\C)CCC=C(C)C`, the AC50 was 3.62 µM (active). `CCCCCCCCCCCCOS(=O)(=O)O` was tested, and the outcome was “inactive”. `CC[N+](CC)(CC)Cc1ccccc1` was tested, and the outcome was “inactive”. In the case of `CS(=O)(=O)c1ccc([C@@H](CC2CCCC2)C(=O)Nc2cnccn2)cc1Cl`, the outcome is reported as “inactive”. With `CCCCCCCCCCCCCCC` the outcome was “inactive”. In the case of `OCC(F)(F)C(F)(F)C(F)(F)C(F)(F)C(F)(F)C(F)(F)C(F)(F)C(F)(F)C(F)(F)C(F)(F)C(F)(F)F`, the AC50 is reported as 58 nM (active) and 74.1 nM (active). For `OCCN1CN(CCO)CN(CCO)C1`, the outcome was “inactive”. In the case of `CC(C)(C)c1ccc(O)c(O)c1`, the AC50 is reported as 34.7 µM (active). In the case of `COc1cc(OC)nc(NC(=O)NS(=O)(=O)Nc2ccccc2C(=O)N(C)C)n1`, the outcome is reported as “inactive”. In the case of `CCCCC=O`, the outcome is reported as “inactive”. With `C=CC(=O)OCCC(F)(F)C(F)(F)C(F)(F)C(F)(F)C(F)(F)C(F)(F)C(F)(F)C(F)(F)F` the outcome was “inactive”. For `CCOC(=O)CN[C@@H](C(=O)N1CC[C@H]1C(=O)NCc1ccc(/C(N)=N/O)cc1)C1CCCCC1`, the outcome was “inactive”. In the case of `CN(Cc1cnc2nc(N)nc(N)c2n1)c1ccc(C(=O)N[C@@H](CCC(=O)O)C(=O)O)cc1`, the outcome is reported as “inactive”. For `CC(=O)Nc1ccc(O)cc1`, the outcome was “inactive”. In the case of `CCCCC(CC)C(=O)OCCOCCOCCOCCOC(=O)C(CC)CCCC` (stereo not given), the outcome is reported as “inactive”. `Cc1cccc2c1ccc1ccccc12` was tested, and the outcome was “inactive”. `O=C1NS(=O)(=O)c2ccccc21` was tested, and the outcome was “inactive”. For `Oc1c(Cl)cc(Cl)cc1Sc1cc(Cl)cc(Cl)c1O`, the AC50 was 1.39 µM (active) and 455 nM (active). In the case of `O=C(CC(=O)C(F)(F)C(F)(F)C(F)(F)F)c1cccs1`, the outcome is reported as “inactive”. With `C=CC(C)(CCC=C(C)C)OC(C)=O` (stereo not given) the outcome was “inactive”. With `O=P(O)(O)CCC(F)(F)C(F)(F)C(F)(F)C(F)(F)C(F)(F)C(F)(F)F` the outcome was “inactive”. For `Oc1ccc(Cc2ccccc2O)cc1`, the outcome was “inactive”. With `O=C(O)CCC(F)(F)C(F)(F)C(F)(F)C(F)(F)C(F)(F)C(F)(F)F` the outcome was “inactive”. `NC(=NCCCCCCN=C(N)/N=C(\N)Nc1ccc(Cl)cc1)/N=C(\N)Nc1ccc(Cl)cc1` was tested, and the AC50 was 1.18 µM (active). With `Clc1ccc(Nc2nnc(Cc3ccncc3)c3ccccc23)cc1` the outcome was “inactive”. In the case of `CCCCC(CC)C(=O)O` (stereo not given), the outcome is reported as “inactive”. `CC1=NN(c2ccccc2)C(=O)C1` was tested, and the outcome was “inactive”. `O=C1c2ccc(O)c(O)c2C(=O)c2c(O)ccc(O)c21` was tested, and the outcome was “inactive”. With `N=C(N)c1ccc(OCCCCCOc2ccc(C(=N)N)cc2)cc1` the outcome was “inactive”. With `O=C1OC2(c3ccccc31)c1cc(I)c(O)c(I)c1Oc1c2cc(I)c(O)c1I` the AC50 was 3.75 µM (active). With `CCCCCc1ccc(O)cc1` the AC50 was 12.5 µM (active). `O=C(c1ccccc1)c1ccccc1` was tested, and the outcome was “inactive”. With `CN(C)CCOC(c1ccccc1)c1ccccc1` the outcome was “inactive”. `O=C(O)CCC(F)(F)C(F)(F)C(F)(F)C(F)(F)C(F)(F)F` was tested, and the outcome was “inactive”. With `COc1cccc(O)c1` the outcome was “inactive”. With `C[C@]12CC[C@@H]3c4ccc(O)cc4CC[C@H]3[C@@H]1C[C@@H](O)[C@@H]2O` the outcome was “inactive”.
